Key:
Conditions in all cases: Compound concentration 20.0 uM, Protein concentration 2.0 uM, Result type QC Liability
[1] = target: Tyrosine-protein kinase ABL1 (Homo sapiens) (UniProt P00519)
[2] = target: Cyclin-dependent kinase 2 (Homo sapiens) (UniProt P24941)
[3] = target: Casein kinase I isoform delta (Homo sapiens) (UniProt P48730)
[4] = target: Glycogen synthase kinase-3 beta (Homo sapiens) (UniProt P49841)
[5] = target: Mitogen-activated protein kinase 1 (Homo sapiens) (UniProt P28482)
[6] = target: T1, Aurora kinase A (Homo sapiens) (UniProt O14965)
T1 sequence (whole entry): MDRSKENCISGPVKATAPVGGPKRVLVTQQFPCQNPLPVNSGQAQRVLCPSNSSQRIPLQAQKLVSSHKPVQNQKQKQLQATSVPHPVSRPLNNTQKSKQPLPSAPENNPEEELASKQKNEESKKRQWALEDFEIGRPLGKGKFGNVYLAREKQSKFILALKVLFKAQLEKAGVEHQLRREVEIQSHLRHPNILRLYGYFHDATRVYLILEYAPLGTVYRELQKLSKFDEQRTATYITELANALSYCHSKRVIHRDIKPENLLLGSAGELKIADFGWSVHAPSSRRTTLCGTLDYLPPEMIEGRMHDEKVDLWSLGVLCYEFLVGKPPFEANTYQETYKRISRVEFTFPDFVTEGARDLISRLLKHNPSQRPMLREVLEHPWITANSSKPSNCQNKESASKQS

Chain of Mitogen-activated protein kinase 1 (Homo sapiens) (P28482 whole entry): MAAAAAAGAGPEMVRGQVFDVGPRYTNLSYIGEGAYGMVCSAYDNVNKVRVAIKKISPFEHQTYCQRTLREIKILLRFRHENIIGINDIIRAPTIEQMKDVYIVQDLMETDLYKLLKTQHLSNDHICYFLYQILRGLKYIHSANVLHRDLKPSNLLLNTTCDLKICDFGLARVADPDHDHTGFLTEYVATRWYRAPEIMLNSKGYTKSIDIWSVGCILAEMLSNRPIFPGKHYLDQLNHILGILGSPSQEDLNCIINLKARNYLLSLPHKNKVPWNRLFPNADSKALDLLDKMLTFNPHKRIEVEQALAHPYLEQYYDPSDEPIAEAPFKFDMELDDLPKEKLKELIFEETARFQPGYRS
Chain of Casein kinase I isoform delta (Homo sapiens) (P48730 whole entry, looked up, canonical isoform): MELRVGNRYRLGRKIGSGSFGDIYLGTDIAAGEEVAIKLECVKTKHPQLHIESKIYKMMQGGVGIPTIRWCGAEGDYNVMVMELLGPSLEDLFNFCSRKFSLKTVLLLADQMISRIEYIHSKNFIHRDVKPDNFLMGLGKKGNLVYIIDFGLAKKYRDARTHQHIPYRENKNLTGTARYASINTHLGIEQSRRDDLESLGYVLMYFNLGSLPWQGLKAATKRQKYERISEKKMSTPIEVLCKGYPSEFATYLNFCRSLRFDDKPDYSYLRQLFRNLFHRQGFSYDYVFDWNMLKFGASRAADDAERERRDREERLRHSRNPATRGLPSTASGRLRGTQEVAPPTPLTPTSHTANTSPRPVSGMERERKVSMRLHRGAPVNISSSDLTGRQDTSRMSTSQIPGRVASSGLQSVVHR
Chain of Glycogen synthase kinase-3 beta (Homo sapiens) (P49841 whole entry, looked up): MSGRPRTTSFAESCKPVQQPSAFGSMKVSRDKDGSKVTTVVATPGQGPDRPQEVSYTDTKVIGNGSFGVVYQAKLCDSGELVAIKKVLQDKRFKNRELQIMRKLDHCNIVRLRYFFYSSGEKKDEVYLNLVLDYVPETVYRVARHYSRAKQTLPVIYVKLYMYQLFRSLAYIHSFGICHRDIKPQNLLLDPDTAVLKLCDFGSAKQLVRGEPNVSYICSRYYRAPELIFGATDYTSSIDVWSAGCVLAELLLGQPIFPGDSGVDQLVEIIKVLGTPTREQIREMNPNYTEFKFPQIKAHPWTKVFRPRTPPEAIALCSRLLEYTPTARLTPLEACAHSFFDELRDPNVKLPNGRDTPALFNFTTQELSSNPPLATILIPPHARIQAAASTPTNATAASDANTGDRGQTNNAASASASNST
Chain of Tyrosine-protein kinase ABL1 (Homo sapiens) (P00519 whole entry): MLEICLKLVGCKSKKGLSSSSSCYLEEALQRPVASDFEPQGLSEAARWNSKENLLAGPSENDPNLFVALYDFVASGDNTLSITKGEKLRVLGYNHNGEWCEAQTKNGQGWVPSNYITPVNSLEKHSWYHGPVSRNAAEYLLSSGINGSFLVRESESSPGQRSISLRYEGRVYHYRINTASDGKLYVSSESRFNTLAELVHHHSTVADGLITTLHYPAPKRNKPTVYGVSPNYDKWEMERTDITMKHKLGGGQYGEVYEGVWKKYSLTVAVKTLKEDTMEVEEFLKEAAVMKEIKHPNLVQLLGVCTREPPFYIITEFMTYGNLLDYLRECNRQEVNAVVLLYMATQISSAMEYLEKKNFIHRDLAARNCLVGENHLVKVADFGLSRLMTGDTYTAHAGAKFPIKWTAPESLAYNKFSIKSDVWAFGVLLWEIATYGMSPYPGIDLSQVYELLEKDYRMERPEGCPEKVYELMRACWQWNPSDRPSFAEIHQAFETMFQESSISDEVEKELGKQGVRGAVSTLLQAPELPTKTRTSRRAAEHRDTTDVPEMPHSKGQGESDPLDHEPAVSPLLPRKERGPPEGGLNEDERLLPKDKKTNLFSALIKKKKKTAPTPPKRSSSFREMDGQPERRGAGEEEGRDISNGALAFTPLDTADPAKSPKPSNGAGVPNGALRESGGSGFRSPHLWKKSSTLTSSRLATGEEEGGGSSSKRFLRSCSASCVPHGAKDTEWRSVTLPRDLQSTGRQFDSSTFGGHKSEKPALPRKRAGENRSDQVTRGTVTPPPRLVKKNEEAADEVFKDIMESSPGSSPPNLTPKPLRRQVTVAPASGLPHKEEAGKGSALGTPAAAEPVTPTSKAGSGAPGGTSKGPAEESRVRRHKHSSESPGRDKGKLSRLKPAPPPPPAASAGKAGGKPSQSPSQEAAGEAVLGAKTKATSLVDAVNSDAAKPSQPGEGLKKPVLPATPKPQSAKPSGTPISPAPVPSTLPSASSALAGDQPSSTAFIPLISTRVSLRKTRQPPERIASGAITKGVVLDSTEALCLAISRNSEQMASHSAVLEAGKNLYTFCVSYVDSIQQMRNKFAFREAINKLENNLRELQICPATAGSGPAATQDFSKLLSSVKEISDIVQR

| SMILES | ΔTm [1] | ΔTm [2] | ΔTm [3] | ΔTm [4] | ΔTm [5] | ΔTm [6] |
| --- | --- | --- | --- | --- | --- | --- |
| CC(=O)Oc1ccc2c(c1)[C@@]1(C)CCC[C@](C)(C(=O)OC(=O)[C@@]3(C)CCC[C@]4(C)c5cc(OC(C)=O)ccc5CC[C@@H]34)[C@@H]1CC2 | 0.17 °C | 0.49 °C | 0.28 °C | -0.85 °C | -2.79 °C | -1.32 °C |
| O=C1Nc2ccc(I)cc2/C1=C/c1cc(Br)c(O)c(Br)c1 | 2.98 °C | 0.35 °C | 0.18 °C | -1.46 °C | 0.48 °C | -0.27 °C |
| Cc1cc(Cn2c(N3CC4(CNC4)C3)nc3cc(Cl)cc(N4CCN(C)CC4)c32)cc(C)c1F | -0.24 °C | 0.2 °C | 0.39 °C | -1.71 °C | 0.34 °C | 0.08 °C |
| COc1cc2ncnc(N[C@H](C)c3ccccc3)c2cc1OC1CCN(S(C)(=O)=O)CC1 | 1.29 °C | 0.54 °C | 0.38 °C | 0.09 °C | 0.1 °C | 0.05 °C |
| O=C(Nc1ccc(Cl)c(-c2ccccn2)c1)c1cccc(COc2ccc(Br)cc2CNCCO)c1 | 0.35 °C | -0.21 °C | 0.55 °C | -0.89 °C | -0.69 °C | -0.51 °C |
| COc1ccc(CC[C@@H](OC(=O)[C@H]2CCCCN2C(=O)[C@@H](c2cc(OC)c(OC)c(OC)c2)C2CCCCC2)c2cccc(OCCN3CCOCC3)c2)cc1OC | -1.34 °C | -4.12 °C | -1.85 °C | -1.12 °C | -0.42 °C | -1.27 °C |
| CCc1cc2c(cc1N1CCC(N3CCOCC3)CC1)C(C)(C)c1[nH]c3cc(C#N)ccc3c1C2=O | 0.88 °C | 1.02 °C | 0.16 °C | 0.18 °C | 0.1 °C | -0.02 °C |
| Cc1c(N2CCNCC2)nc2ccc(Br)cc2c1C(=O)NC[C@H](CCC(=O)O)c1ccccc1Cl | 0.01 °C | 0.4 °C | 0.62 °C | 0.03 °C | 0.18 °C | 0.41 °C |
| Cc1nn(-c2nc3ccc(Cl)c(Cl)c3[nH]2)c(O)c1C1OC(=O)c2ccccc21 (stereo not given) | -0.04 °C | 2.69 °C | -0.14 °C | 0.53 °C | 0.2 °C | 0.71 °C |
| Cn1cc(NC(=O)c2ccc3nc4n(c3c2)CCCNC4=O)nc1C(=O)NC1CCCC1 | 1.61 °C | 0.41 °C | 0.38 °C | -0.59 °C | 0.46 °C | 0.5 °C |
| CN1CCN(c2ccc(/C=C(\C#N)c3ccccc3Br)cc2)CC1 | -0.04 °C | 0.19 °C | 0.85 °C | -0.47 °C | 0.11 °C | -1.83 °C |
| CNc1nc(Nc2ccc(C(=O)N3CCOCC3)cc2OC)ncc1Cl | 0.4 °C | 0.09 °C | -0.01 °C | -0.95 °C | 0.36 °C | 3.14 °C |
| C[C@H](CCC(=O)O)[C@H]1CC[C@H]2[C@@H]3[C@H](O)C[C@@H]4C[C@H](O)CC[C@]4(C)[C@H]3C[C@H](O)[C@]12C | 0.17 °C | 0.08 °C | 0.33 °C | -0.66 °C | 0.4 °C | -1.53 °C |
| CNc1ncc2cc(-c3ccc(-c4cccc(C)n4)cc3Cl)c(=O)n(C[C@H]3OC[C@H](N)CO3)c2n1 | 5.88 °C | 1.85 °C | 1.07 °C | 0.45 °C | -0.4 °C | 8.51 °C |
| CN1CC(=O)N(C)c2cnc(Nc3ccc(NC(=O)Nc4cccc(C(=O)O)c4)cc3)nc21 | 0.56 °C | -0.17 °C | 0.58 °C | 1.43 °C | 0.43 °C | 2 °C |
| Cc1sc(C(=O)c2cncnc2N[C@@H]2C[C@H](COS(N)(=O)=O)[C@@H](O)C2)cc1[C@@H]1NCCc2ccc(Cl)cc21 | 0.37 °C | 0.66 °C | -0.59 °C | 0.3 °C | -0.53 °C | -0.27 °C |
| CC(C)(C)c1cc(NC(=O)c2csc(Nc3ccccn3)n2)no1 | 1.84 °C | 0.49 °C | 0.84 °C | 0.22 °C | 0.57 °C | 1.27 °C |
| O=C(N[C@H](Cc1ccccc1)C(=O)O)c1cccc(OCc2cccnc2)c1 | 0.31 °C | 1.19 °C | -0.02 °C | 0.45 °C | 0.21 °C | -0.05 °C |
| CCn1c(-c2nonc2N)nc2cncc(C(=O)N3CC[C@H](N)C3)c21 | -0.16 °C | 0.25 °C | 0.4 °C | 6 °C | 0.69 °C | 0.77 °C |
| CC(C)(c1ccc(OCc2cccc(COc3ccc(C(=N)N)cc3)c2)cc1)c1ccc(O[C@@H]2O[C@H](C(=O)O)[C@@H](O)[C@H](O)[C@H]2O)cc1 | -2.82 °C | -1.86 °C | -5.29 °C | -4.59 °C | -6.63 °C | -5.6 °C |
| CN(C)C/C=C/C(=O)Nc1cc2c(Nc3ccc(F)c(Cl)c3)ncnc2cc1OC[C@@H]1CCCO1 | 6.89 °C | -0.1 °C | 1.15 °C | 2.63 °C | -1.79 °C | 1.39 °C |
| CCc1nc(-c2cccc(C)c2)c(-c2ccncc2)s1 | 1.94 °C | -0.27 °C | 3.88 °C | 3.39 °C | 0.28 °C | -0.09 °C |
| CC1(C)CCC(CN2CCN(c3ccc(C(=O)NS(=O)(=O)c4ccc(NCC5CCOCC5)c([N+](=O)[O-])c4)c(Oc4cnc5[nH]ccc5c4)c3)CC2)=C(c2ccc(Cl)cc2)C1 | -0.27 °C | 1.18 °C | -0.88 °C | -0.99 °C | 0.48 °C | 0.44 °C |
| COc1cc2nc(C)nc(NC3(c4ccccc4)CC3)c2cc1OC | 0.57 °C | 0.41 °C | 0.15 °C | -0.3 °C | 0.33 °C | 0.65 °C |
| CCN(CC)C/C=C/C(=O)Nc1cc2c(Nc3ccc(F)c(Cl)c3)ncnc2cc1OCC1CC1 | 7.73 °C | -0.55 °C | 0.34 °C | -0.95 °C | -0.24 °C | 1.29 °C |

From ChEMBL document CHEMBL5308504, “Tm Shift (DSF) assay results for EUbOPEN Chemogenomics Library” (2023)
